According to PubChem BioAssay (EPA / NIEHS):
Inconclusive results are not listed. Active and inactive are the calls of the source. The calls were made as follows, unless noted: active = hit-call score of the fitted dose curve at least 0.9, where 1 is the maximum; inconclusive = response in the unintended direction; inactive = score below 0.9.

Key:
[1] = ATG_TAL_CIS: Attagene CIS-FACTORIAL HepG2 Assay for human TAL Basal Promoter (AID 2282966; active = hit-call score of the fitted dose curve at least 0.9, where 1 is the maximum; inactive = score below 0.9;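 also: background control endpoint measuring basal TAL promoter reporter mRNA not a specific factor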); settings: HepG2 Attagene cis-factorial TAL promoter reporter; actives raise or lower the signal
Outline: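 HepG2, transient MRTU transfection, 24 h compound exposure; RNA → oligo(dT) RT → PCR → 6-FAM primer extension → HpaI digest → CE fluorescence. Bidirectional curve fit vs DMSO. Background-control readout.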

[2] = ATG_TGFb_CIS: Attagene CIS-FACTORIAL HepG2 Assay for human Transforming Growth Factor (TGF) (AID 2282967; active = hit-call score of the fitted dose curve at least 0.9, where 1 is the maximum; inactive = score below 0.9); settings: HepG2 Attagene CIS TGFb reporter, mRNA transcription; actives raise or lower the signal
Outline: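 Transient MRTU transfection of HepG2 (FuGene 6). Dose 24 h. TriZol RNA, oligo(dT) RT, PCR, 6-FAM primer extension, HpaI cut, CE. Bidirectional fit, DMSO = baseline.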

[3] = ATG_VDRE_CIS: Attagene CIS-FACTORIAL HepG2 Assay for human Vitamin D Receptor Element (VDRE) (AID 2282968; active = hit-call score of the fitted dose curve at least 0.9, where 1 is the maximum; inactive = score below 0.9); settings: HepG2 VDRE cis-reporter transcription, actives raise or lower the signal
Outline: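 Compounds were applied for 24 h to HepG2 cells transfected with promoter-regulated reporter units. Total RNA was reverse-transcribed, and reporter amplicons were fluorescently labelled and sized by capillary electrophoresis.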

[4] = biological target: Nuclear receptor subfamily 1 group I member 3 (Homo sapiens) (UniProt Q14994); assay: ATG_CAR_TRANS: Attagene TRANS-FACTORIAL HepG2 Assay for human Constitutive Androstane Receptor (CAR) (AID 2282969); settings: HepG2 Attagene TRANS-FACTORIAL CAR reporter;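 also: activators raise reporter mRNA above DMSO so AC50 marks induction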
Sequence of Nuclear receptor subfamily 1 group I member 3 (Homo sapiens) (Q14994 whole entry, looked up, the tested form may be a part): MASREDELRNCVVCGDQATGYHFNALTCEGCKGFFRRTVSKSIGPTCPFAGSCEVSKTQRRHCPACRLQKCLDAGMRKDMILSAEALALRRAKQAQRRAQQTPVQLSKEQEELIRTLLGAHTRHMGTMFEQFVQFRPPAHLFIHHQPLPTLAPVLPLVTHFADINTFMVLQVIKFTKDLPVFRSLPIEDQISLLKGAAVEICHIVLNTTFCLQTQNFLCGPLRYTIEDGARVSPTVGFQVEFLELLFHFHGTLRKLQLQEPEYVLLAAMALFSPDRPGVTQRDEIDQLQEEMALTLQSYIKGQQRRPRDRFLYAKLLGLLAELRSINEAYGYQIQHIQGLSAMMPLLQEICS
Outline: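 Transiently transfected HepG2, multiplex TRANS reporters (CAR-Gal4 chimera driving GAL4-UAS reporter). 24 h dosing. Readout: reporter transcript by RT-PCR + capillary electrophoresis, fluorescence intensity; positive direction vs DMSO.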

[5] = biological target: Estrogen receptor (Homo sapiens) (UniProt P03372); assay: ATG_ERa_TRANS: Attagene TRANS-FACTORIAL HepG2 Assay for human Estrogen Receptor alpha (ERa) (AID 2282970); settings: HepG2 Attagene TRANS ERa GAL4 reporter, mRNA
Sequence of Estrogen receptor (Homo sapiens) (P03372 whole entry, looked up, the tested form may be a part): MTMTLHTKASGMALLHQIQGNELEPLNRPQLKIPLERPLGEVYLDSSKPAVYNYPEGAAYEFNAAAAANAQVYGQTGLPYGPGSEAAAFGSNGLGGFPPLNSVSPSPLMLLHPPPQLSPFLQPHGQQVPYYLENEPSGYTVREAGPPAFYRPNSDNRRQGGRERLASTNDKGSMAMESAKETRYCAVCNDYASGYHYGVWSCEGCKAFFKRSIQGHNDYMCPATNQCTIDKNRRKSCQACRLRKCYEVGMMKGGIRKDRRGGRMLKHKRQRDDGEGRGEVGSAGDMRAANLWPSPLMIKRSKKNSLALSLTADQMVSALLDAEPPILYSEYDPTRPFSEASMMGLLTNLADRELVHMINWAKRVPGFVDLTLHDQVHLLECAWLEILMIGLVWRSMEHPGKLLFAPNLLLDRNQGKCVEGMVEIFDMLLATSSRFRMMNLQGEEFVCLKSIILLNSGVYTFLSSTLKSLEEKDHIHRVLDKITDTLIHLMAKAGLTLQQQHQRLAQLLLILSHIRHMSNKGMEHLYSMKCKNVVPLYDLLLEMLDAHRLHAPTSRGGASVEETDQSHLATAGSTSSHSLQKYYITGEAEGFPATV
Outline: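 Reporter mRNA induction after 24 hours, detected by fluorescent RT-PCR and capillary electrophoresis, gives the read-out. Cells are HepG2 transiently transfected with GAL4-UAS reporter transcription units responding to chimeric NR-Gal4. Activity is taken as gain of signal over DMSO baseline.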

[6] = biological target: X-box-binding protein 1 (Homo sapiens) (UniProt P17861); assay: ATG_Xbp1_CIS: Attagene CIS-FACTORIAL HepG2 Assay for human X-box Binding Protein 1 (XBP1) (AID 2282972; active = hit-call score of the fitted dose curve at least 0.9, where 1 is the maximum; inactive = score below 0.9); settings: HepG2 XBP1 cis-element reporter, Attagene multiplex; actives raise or lower the signal
Sequence of X-box-binding protein 1 (Homo sapiens) (P17861 whole entry, looked up): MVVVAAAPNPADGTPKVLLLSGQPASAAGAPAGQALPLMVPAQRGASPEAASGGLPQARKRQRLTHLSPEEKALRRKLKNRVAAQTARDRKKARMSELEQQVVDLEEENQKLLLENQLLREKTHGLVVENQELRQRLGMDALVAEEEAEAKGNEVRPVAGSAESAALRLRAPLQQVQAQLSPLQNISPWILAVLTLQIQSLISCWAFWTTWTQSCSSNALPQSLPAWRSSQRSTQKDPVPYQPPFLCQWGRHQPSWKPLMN
Outline: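 Multiplexed cis-reporter readout in transfected HepG2 liver cells. Exposure lasted 24 hours. Activity in either direction was fitted against DMSO as negative control and baseline.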

[7] = ATG_GAL4_TRANS: Attagene TRANS-FACTORIAL HepG2 Assay for GAL4 (Internal Marker) (AID 2282976); settings: HepG2 Attagene TRANS GAL4 internal marker reporter
Outline: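 RT-PCR/capillary electrophoresis readout of reporter mRNA. HepG2, transient MRTU transfection (GAL4-UAS reporters), 24 h compound exposure. Background-control endpoint, positive direction vs DMSO baseline.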

[8] = biological target: Glucocorticoid receptor (Homo sapiens) (UniProt P04150); assay: ATG_GR_TRANS: Attagene TRANS-FACTORIAL HepG2 Assay for human Glucocorticoid Receptor (GR) (AID 2282978); settings: HepG2 Attagene TRANS GR reporter, mRNA transcription;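 also: activators score as hits since higher reporter transcript over DMSO is fitted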
Sequence of Glucocorticoid receptor (Homo sapiens) (P04150 whole entry, looked up, the tested form may be a part): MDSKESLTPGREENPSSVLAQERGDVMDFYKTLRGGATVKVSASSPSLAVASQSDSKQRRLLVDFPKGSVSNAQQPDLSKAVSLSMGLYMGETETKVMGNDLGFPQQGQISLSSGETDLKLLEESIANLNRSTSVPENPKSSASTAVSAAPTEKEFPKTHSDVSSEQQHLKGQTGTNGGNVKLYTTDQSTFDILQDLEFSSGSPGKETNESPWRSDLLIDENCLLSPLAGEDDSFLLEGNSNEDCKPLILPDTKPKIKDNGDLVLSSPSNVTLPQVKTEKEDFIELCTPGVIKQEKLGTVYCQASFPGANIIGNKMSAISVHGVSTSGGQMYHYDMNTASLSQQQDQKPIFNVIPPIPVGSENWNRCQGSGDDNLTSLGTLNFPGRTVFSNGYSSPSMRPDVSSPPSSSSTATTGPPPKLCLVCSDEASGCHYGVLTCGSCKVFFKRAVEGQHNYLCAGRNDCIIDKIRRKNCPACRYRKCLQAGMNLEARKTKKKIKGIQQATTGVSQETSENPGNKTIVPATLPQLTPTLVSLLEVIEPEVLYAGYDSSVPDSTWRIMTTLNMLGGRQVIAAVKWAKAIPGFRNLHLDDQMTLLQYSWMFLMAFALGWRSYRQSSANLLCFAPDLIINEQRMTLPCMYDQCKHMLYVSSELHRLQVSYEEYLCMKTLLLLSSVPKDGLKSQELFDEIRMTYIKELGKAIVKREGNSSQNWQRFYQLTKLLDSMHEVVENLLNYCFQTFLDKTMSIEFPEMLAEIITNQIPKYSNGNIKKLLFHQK
Outline: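 Exogenous NR-GAL4 fusion activity was assessed through induced GAL4-UAS reporter transcripts in transfected human HepG2 cells, quantified after 24 h by RT-PCR and fluorescent capillary electrophoresis with DMSO as baseline.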

[9] = biological target: Oxysterols receptor LXR-beta (Homo sapiens) (UniProt P55055); assay: ATG_LXRb_TRANS: Attagene TRANS-FACTORIAL HepG2 Assay for human Liver X Receptor beta (LXRb) (AID 2282981); settings: HepG2 Attagene TRANS GAL4-LXRb reporter, mRNA
Sequence of Oxysterols receptor LXR-beta (Homo sapiens) (P55055 whole entry, looked up, the tested form may be a part): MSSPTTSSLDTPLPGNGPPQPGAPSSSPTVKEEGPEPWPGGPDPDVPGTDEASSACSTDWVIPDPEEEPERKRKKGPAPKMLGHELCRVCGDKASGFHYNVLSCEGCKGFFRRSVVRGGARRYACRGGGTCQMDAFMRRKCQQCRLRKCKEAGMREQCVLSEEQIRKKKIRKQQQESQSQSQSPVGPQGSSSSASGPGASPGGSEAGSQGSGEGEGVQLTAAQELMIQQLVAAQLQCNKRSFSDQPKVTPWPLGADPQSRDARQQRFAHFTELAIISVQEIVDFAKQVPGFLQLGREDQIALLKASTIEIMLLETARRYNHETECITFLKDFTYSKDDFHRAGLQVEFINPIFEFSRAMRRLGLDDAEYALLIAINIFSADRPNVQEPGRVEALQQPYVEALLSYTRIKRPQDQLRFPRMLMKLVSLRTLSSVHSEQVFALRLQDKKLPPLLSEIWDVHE
Outline: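 Multiplexed reporter assay, HepG2, 24 h dosing. Fluorescence of labelled RT-PCR products after capillary electrophoresis gives transcript level; positive fitting direction relative to DMSO.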

[10] = biological target: Hepatocyte nuclear factor 4-alpha (Homo sapiens) (UniProt P41235); assay: ATG_HNF4a_TRANS: Attagene TRANS-FACTORIAL HepG2 Assay for human Hepatocyte Nuclear Factor 4 alpha (HNF4a) (AID 2282982); settings: HepG2 HNF4a transactivation reporter, mRNA readout
Sequence of Hepatocyte nuclear factor 4-alpha (Homo sapiens) (P41235 whole entry, looked up, the tested form may be a part): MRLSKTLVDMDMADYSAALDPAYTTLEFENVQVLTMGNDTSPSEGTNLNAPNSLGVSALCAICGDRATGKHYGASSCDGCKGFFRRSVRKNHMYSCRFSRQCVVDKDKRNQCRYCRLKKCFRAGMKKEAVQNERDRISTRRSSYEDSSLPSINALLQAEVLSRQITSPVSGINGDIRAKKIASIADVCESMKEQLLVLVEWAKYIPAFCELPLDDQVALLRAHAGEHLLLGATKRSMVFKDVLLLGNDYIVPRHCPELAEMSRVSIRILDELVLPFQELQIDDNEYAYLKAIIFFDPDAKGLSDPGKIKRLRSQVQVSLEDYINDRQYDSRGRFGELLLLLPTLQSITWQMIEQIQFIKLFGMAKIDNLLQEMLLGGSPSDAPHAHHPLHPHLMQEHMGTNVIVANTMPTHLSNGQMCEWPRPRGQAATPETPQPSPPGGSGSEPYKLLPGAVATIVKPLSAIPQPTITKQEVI
Outline: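 Endpoint reflects transcriptional activation of a GAL4-UAS reporter by an HNF4a-GAL4 chimera in transfected HepG2 cells, 24 h post-dosing. Fluorescence from RT-PCR products separated by capillary electrophoresis; DMSO baseline.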

[11] = ATG_M_06_TRANS: Attagene TRANS-FACTORIAL HepG2 Assay for M06 Transcription Factor (Internal Marker) (AID 2282983); settings: HepG2 Attagene TRANS M06 internal marker reporter
Outline: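 Read-out: fluorescent reporter cDNA fragments resolved by capillary electrophoresis after RT-PCR and HpaI cut. Source cells were HepG2 carrying transfected multi-reporter GAL4 constructs, dosed 24 h. Increase over DMSO control analysed.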

[12] = biological target: Nuclear receptor subfamily 4 group A member 2 (Homo sapiens) (UniProt P43354); assay: ATG_NURR1_TRANS: Attagene TRANS-FACTORIAL HepG2 Assay for human Nuclear Receptor Related Protein 1 (NURR1) (AID 2282985); settings: HepG2 Attagene TRANS reporter, mRNA readout
Sequence of Nuclear receptor subfamily 4 group A member 2 (Homo sapiens) (P43354 whole entry, looked up): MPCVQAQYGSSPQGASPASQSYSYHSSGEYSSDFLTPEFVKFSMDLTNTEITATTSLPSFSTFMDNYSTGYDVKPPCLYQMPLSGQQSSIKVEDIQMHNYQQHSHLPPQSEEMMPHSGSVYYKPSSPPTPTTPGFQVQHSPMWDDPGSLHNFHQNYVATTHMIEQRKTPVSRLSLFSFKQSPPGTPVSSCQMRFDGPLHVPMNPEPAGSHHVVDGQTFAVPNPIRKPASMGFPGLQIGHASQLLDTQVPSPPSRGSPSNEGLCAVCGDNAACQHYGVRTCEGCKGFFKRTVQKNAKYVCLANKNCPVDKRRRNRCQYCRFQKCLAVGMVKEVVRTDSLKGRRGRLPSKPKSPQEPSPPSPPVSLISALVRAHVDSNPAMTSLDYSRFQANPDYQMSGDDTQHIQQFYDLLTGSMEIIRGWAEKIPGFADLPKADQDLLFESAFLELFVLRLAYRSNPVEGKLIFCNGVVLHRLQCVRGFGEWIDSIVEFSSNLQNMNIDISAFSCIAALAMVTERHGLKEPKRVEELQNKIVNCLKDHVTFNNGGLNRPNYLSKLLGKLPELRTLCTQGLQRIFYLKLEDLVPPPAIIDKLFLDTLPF
Outline: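 Endpoint: reporter mRNA increase relative to DMSO. HepG2 cells transfected with reporter units, treated 24 h; RNA processed by RT-PCR, labelling, HpaI digestion and capillary electrophoresis.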

[13] = biological target: Transcriptional activator Myb (Homo sapiens) (UniProt P10242); assay: ATG_Myb_CIS: Attagene CIS-FACTORIAL HepG2 Assay for human Myeloblastosis (Myb) Proto-Oncogene Transcription Factor (AID 2282986; active = hit-call score of the fitted dose curve at least 0.9, where 1 is the maximum; inactive = score below 0.9); settings: HepG2 Attagene CIS-FACTORIAL Myb reporter transcription; actives raise or lower the signal
Sequence of Transcriptional activator Myb (Homo sapiens) (P10242 whole entry, looked up): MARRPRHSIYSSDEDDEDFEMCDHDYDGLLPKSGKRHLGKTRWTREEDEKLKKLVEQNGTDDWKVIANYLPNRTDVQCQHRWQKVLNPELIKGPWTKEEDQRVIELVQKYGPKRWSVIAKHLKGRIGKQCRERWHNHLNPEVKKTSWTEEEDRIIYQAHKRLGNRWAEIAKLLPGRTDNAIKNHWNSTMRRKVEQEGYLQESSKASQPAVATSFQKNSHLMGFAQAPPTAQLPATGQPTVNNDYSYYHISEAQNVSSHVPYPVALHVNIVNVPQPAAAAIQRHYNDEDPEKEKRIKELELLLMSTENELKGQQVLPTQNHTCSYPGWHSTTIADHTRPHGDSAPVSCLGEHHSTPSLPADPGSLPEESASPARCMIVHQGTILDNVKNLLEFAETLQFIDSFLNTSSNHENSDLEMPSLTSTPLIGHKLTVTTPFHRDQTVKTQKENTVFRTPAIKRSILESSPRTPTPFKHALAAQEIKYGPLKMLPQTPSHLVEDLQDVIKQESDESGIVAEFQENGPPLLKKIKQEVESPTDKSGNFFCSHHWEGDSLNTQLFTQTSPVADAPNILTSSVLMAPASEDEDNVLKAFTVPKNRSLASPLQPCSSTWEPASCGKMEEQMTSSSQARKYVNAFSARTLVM
Outline: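 In this HepG2 transient-transfection format, cis-regulated reporter mRNA is quantified 24 h post-dosing by RT-PCR with capillary electrophoresis, fitted bidirectionally to DMSO baseline.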

[14] = ATG_TCF_b_cat_CIS: Attagene CIS-FACTORIAL HepG2 Assay for human T-Cell-Factor with beta-catenin (TCF/b-cat) (AID 2282965; active = hit-call score of the fitted dose curve at least 0.9, where 1 is the maximum; inactive = score below 0.9); settings: HepG2 TCF/beta-catenin cis-reporter transcription, actives raise or lower the signal
Outline: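 Cells of the HepG2 line carry transiently transfected reporter units whose promoters respond to endogenous factors. Twenty-four hours post-dosing, reporter mRNA induction is measured by fluorescent RT-PCR and capillary electrophoresis, with DMSO as baseline.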

[15] = biological target: Oxysterols receptor LXR-alpha (Homo sapiens) (UniProt Q13133); assay: ATG_LXRa_TRANS: Attagene TRANS-FACTORIAL HepG2 Assay for human Liver X Receptor alpha (LXRa) (AID 2282980); settings: HepG2 Attagene TRANS reporter, LXRa transactivation
Sequence of Oxysterols receptor LXR-alpha (Homo sapiens) (Q13133 whole entry, looked up, the tested form may be a part): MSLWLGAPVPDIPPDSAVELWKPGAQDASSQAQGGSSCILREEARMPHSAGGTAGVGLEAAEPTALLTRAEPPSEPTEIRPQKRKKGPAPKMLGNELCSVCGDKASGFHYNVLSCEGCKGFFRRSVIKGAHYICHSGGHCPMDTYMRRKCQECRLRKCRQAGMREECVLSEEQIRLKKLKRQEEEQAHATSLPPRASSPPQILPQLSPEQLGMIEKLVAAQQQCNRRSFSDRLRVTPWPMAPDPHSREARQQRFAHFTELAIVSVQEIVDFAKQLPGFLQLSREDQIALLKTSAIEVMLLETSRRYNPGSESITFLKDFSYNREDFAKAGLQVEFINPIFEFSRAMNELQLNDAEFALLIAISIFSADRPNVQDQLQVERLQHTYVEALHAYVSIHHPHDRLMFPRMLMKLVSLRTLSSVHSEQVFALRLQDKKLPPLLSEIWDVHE
Outline: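 Read-out: reporter transcript levels by RT-PCR plus capillary electrophoresis, fluorescence intensity. Transiently transfected HepG2, exogenous NR-GAL4 chimera, GAL4-UAS reporters; 24 h compound exposure. Activity = increase over DMSO negative control.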

[16] = ATG_M_32_TRANS: Attagene TRANS-FACTORIAL HepG2 Assay for M32 Transcription Factor (Internal Marker) (AID 2282984); settings: HepG2 Attagene TRANS M32 internal marker reporter;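 also: transcript level of a background control reporter unit measured by RT-PCR and capillary electrophoresis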
Outline: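 Internal-marker readout from a multiplexed transcription reporter panel. HepG2 cells were transfected with GAL4-UAS reporter units, treated 24 hours, and reporter transcript levels determined by fluorescence after RT-PCR and capillary separation.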

[17] = biological target: Bile acid receptor (Homo sapiens) (UniProt Q96RI1); assay: ATG_FXR_TRANS: Attagene TRANS-FACTORIAL HepG2 Assay for Farnesoid X Receptor (FXR) (AID 2282979); settings: HepG2 Attagene TRANS FXR-GAL4 reporter transcription;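 also: hits raise reporter mRNA above DMSO so AC50 marks FXR activation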
Outline: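 Read-out: fluorescent reporter transcripts quantified by capillary electrophoresis after RT-PCR of total RNA. Source cells were HepG2 transiently carrying chimeric NR-GAL4 plus GAL4-UAS reporter units, dosed 24 h. Activity fitted upward relative to DMSO baseline.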

[18] = ATG_M_19_TRANS: Attagene TRANS-FACTORIAL HepG2 Assay for M19 Transcription Factor (Internal Marker) (AID 2282974); settings: HepG2 Attagene TRANS-FACTORIAL M19 internal marker reporter
Outline: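 Using RT-PCR and capillary electrophoresis, reporter mRNA from transiently transfected human HepG2 cells was quantified following 24 h exposure; activity was fitted in the positive direction against DMSO.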

[19] = biological target: Steroid hormone receptor ERR1 (Homo sapiens) (UniProt P11474); assay: ATG_ERRa_TRANS: Attagene TRANS-FACTORIAL HepG2 Assay for human Estrogen-Related Receptor alpha (ERRa) (AID 2282971); settings: HepG2 Attagene TRANS reporter, ERRa transactivation
Outline: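 Transfected HepG2, 24 h dosing, ERRa-Gal4 chimera driving GAL4-UAS reporter. Readout: reporter mRNA via RT-PCR plus capillary electrophoresis (fluorescence). Positive direction vs DMSO control.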

[20] = biological target: Estrogen-related receptor gamma (Homo sapiens) (UniProt P62508); assay: ATG_ERRg_TRANS: Attagene TRANS-FACTORIAL HepG2 Assay for human Estrogen-Related Receptor gamma (ERRg) (AID 2282977); settings: HepG2 Attagene TRANS reporter, ERRg transactivation;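 also: hits increase reporter signal over DMSO so potencies reflect activators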
Outline: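 Induction of reporter transcripts through a chimeric NR-Gal4 protein is quantified in transfected human HepG2 liver cells after 24 h chemical exposure, using RT-PCR with capillary electrophoresis detection and DMSO as baseline.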

Measured: AC50

NC(=O)c1cnccn1
not listed: [14] | [15] | [16] | [17] | [18] | [19] | [20]
inactive: all other assays above

C=CC(=O)OCCCCCC
inactive: [14] | [1] | [2] | [6] | [7] | [15] | [9] | [16] | [12] | [13]

NC(=O)NC(N)=O
not listed: [3] | [7] | [8] | [11] | [17] | [18] | [19] | [20]
inactive: all other assays above

CC1=C(C=O)C(C)(C)CCC1
inactive: [1] | [2] | [3] | [4] | [5] | [6] | [17] | [15] | [9] | [11] | [13]

CCCCCCCC1CCCC1=O (centres undefined)
inactive: [14] | [1] | [2] | [5] | [6] | [11] | [12] | [13]

CC/C=C\CCOC(C)OCC (centres undefined)
not listed: [9] | [14] | [15] | [17] | [18] | [19] | [20]
inactive: all other assays above

C=C(C)CCCC(C)CCO (centres undefined)
not listed: [3] | [4] | [8] | [10] | [17] | [18] | [19] | [20]
inactive: all other assays above

O=c1cc(-c2ccc(O)cc2)oc2cc(O)cc(O)c12
active: [6] 16.2 µM
not listed: [3] | [5] | [7] | [8] | [16] | [17] | [19] | [20]
inactive: all other assays above

C=C(C)C(=O)OCCC[Si](OC)(OC)OC
inactive: [14] | [1] | [2] | [5] | [6] | [18] | [15] | [9] | [10] | [16] | [13]

CC(C)Cc1ccccc1
inactive: [14] | [1] | [2] | [6] | [10] | [11] | [16] | [13]

NC(N)=NC(N)=NCCc1ccccc1
inactive: [14] | [1] | [2] | [5] | [6] | [8] | [15] | [9] | [10] | [13]

O=C(O)c1ccccc1O
not listed: [8] | [10] | [11] | [12] | [14] | [17]
inactive: all other assays above
